Measurements reported in the supplement of paper PMC8975748.
Where a name gives a salt, the structure may show the parent alone.

Tested on: Saccharomyces cerevisiae BY4741 SeMeCo community
Experiment: z-score of prototroph abundance vs DMSO median; higher = larger share of this subpopulation than in DMSO controls
Conditions: 10 µM; 24 h; SM minimal medium; subpopulation (auxotrophy): Prototroph
Protocol: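 Fluorescent four-plasmid SeMeCo (self-establishing metabolically cooperating S. cerevisiae BY4741 community; plasmids pH-mRuby2, pL-mWasabi, pU-eCFP, pM-TagRFP657) was grown 24 h in minimal SM medium with each Selleck FDA-approved drug at 10 µM in 384-well plates. Cells were fixed and imaged by high-content confocal microscopy. For each auxotrophic subpopulation (and the prototroph), a z-score gives the deviation from the DMSO vehicle-control population median.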

Row | SMILES | z-score of prototroph abundance
1 | CC1(C)S[C@@H]2[C@H](NC(=O)[C@H](N)c3ccccc3)C(=O)N2[C@H]1C(=O)O [Ampicillin sodium] | 0.8
2 | CCN1CCN(C(=O)N[C@@H](C(=O)N[C@@H]2C(=O)N3C(C(=O)O)=C(CSc4nnnn4C)CS[C@H]23)c2ccc(O)cc2)C(=O)C1=O [Cefoperazone] | 0.07
3 | COCCCN1CCC(NC(=O)c2cc(Cl)c(N)c3c2OCC3)CC1 [Prucalopride] | -0.29
4 | O=C1C(CC[S+]([O-])c2ccccc2)C(=O)N(c2ccccc2)N1c1ccccc1 (racemic) [(+/-)-Sulfinpyrazone] | 0.12
5 | Cc1cc(/C=C/c2ccc3cc(N(C)C)ccc3[n+]2C)c(C)n1-c1ccccc1 [pyrvinium] | 0.55
6 | CCN(CC)CCOc1ccc2c(c1)C(=O)c1cc(OCCN(CC)CC)ccc1-2 [Tilorone dihydrochloride] | 0.72
7 | C#C[C@]1(O)CC[C@H]2[C@@H]3CCC4=Cc5oncc5C[C@]4(C)[C@H]3CC[C@@]21C [Danazol] | 0
8 | O=C1c2cccc3c2[C@H](CCC3)CN1[C@@H]1CN2CCC1CC2 [Palonosetron HCl] | 0.21
9 | Oc1cccc(O)c1 [Resorcinol] | 0.94
10 | CS(=O)(=O)Nc1ccc([N+](=O)[O-])cc1Oc1ccccc1 [Nimesulide] | 0.12
11 | COc1cccc2c1C(=O)c1c(O)c3c(c(O)c1C2=O)CC(O)(C(=O)CO)CC3OC1CC(N)C(O)C(C)O1 (stereo not given) [Doxorubicin (Adriamycin) HCl] | -3.54
12 | CN(Cc1ccc(C(C)(C)C)cc1)Cc1cccc2ccccc12 [Butenafine HCl] | 1.36
13 | Cc1c(Cl)cccc1Nc1ccccc1C(=O)O [Tolfenamic Acid] | 1.21
14 | Cc1cccc(C#Cc2ccccc2)n1 | 0.53
15 | CCc1c(C)[nH]c2c1C(=O)C(CN1CCOCC1)CC2 (stereo not given) [Molindone hydrochloride] | 0.46
16 | Cc1onc(-c2ccccc2)c1C(=O)N[C@@H]1C(=O)N2[C@@H]1SC(C)(C)[C@@H]2C(=O)O [Oxacillin sodium monohydrate] | -0.42
17 | CCCC1CC(C(=O)NC(C(C)Cl)C2OC(SC)C(O)C(O)C2O)N(C)C1 (stereo not given) [Clindamycin alcoholate] | -0.45
18 | COc1cc2c(cc1OC)[C@@H]1Cc3ccc(OC)c(OC)c3CN1CC2 [Rotundine] | -0.12
19 | O=C(O)c1cc(-c2ccc(F)cc2F)ccc1O [Diflunisal] | 3.54
20 | CC[C@H]1OC(=O)[C@H](C)[C@@H](O[C@H]2C[C@@](C)(OC)[C@@H](O)[C@H](C)O2)[C@H](C)[C@@H](O[C@@H]2O[C@H](C)C[C@H](N(C)C)[C@H]2O)[C@](C)(O)C[C@@H](C)CN(C)[C@H](C)[C@@H](O)[C@]1(C)O [Azithromycin Dihydrate] | -0.48

Row | SMILES | z-score of prototroph abundance
21 | CCCCCCCCOc1ccccc1C(=O)Nc1ccc(C(=O)OCC[N+](C)(CC)CC)cc1 [Otilonium Bromide] | -2.44
22 | N#CC(c1ccc(Cl)cc1)c1c(Cl)cc(-n2ncc(=O)[nH]c2=O)cc1Cl (stereo not given) [Diclazuril] | 1.02
23 | Oc1c(Cl)cc(Cl)c(Cl)c1Cc1c(O)c(Cl)cc(Cl)c1Cl [Hexachlorophene] | -5.27
24 | CC[C@H](C)C[C@H](C)CCCCCCCCC(=O)N[C@H]1C[C@@H](O)[C@@H](NCCN)NC(=O)[C@@H]2[C@@H](O)CCN2C(=O)[C@H]([C@H](O)CCN)NC(=O)[C@H]([C@H](O)[C@@H](O)c2ccc(O)cc2)NC(=O)[C@@H]2C[C@@H](O)CN2C(=O)[C@H]([C@@H](C)O)NC1=O [Caspofungin Acetate] | -12.2
25 | CCC1(c2ccccc2)C(=O)NCNC1=O [Primidone] | 0.08
26 | CC(=O)NO [Acetohydroxamic acid] | -0.09
27 | COc1ccc2c3c1O[C@H]1C[C@@H](O)C=C[C@@]31CCN(C)C2 [Galanthamine] | -1.09
28 | CCCCCC(=O)O[C@]1(C(C)=O)CC[C@H]2[C@@H]3CCC4=CC(=O)CC[C@]4(C)[C@H]3CC[C@@]21C [Hydroxyprogesterone caproate] | -1.13
29 | Nc1c2c(nc3ccccc13)CCCC2 [Tacrine hydrochloride hydrate] | -0.22
30 | COC(=O)C1=C(C)NC(C)=C(C(=O)OCC(C)C)C1c1ccccc1[N+](=O)[O-] (stereo not given) [Nisoldipine] | -0.75
31 | COC(=O)Nc1nc2cc(C(=O)c3ccccc3)ccc2[nH]1 [Mebendazole] | -1.69
32 | CCCCCCCCCCCCCCCCOP(=O)([O-])OCC[N+](C)(C)C [Miltefosine] | -22.6
33 | CN(C)c1cc(NC(=O)CNC(C)(C)C)c(O)c2c1CC1CC3C(N(C)C)C(=O)C(C(N)=O)=C(O)C3(O)C(=O)C1=C2O (stereo not given) [Tigecycline] | 0.44
34 | c1cnc2cc3c(cc2n1)[C@@H]1CNC[C@H]3C1 [Varenicline Tartrate] | 0.71
35 | CCCCN1CCCC[C@H]1C(=O)Nc1c(C)cccc1C [Levobupivacaine HCl] | 0.73
36 | C[C@]12CC[C@@H]3c4ccc(O)cc4CC[C@H]3[C@@H]1CCC2=O [Estrone] | 0.49
37 | C#C[C@]1(O)CC[C@H]2[C@@H]3CCC4=CCCC[C@@H]4[C@H]3C(=C)C[C@@]21CC [Desogestrel] | 0.47
38 | CCCOc1ccc2c(c1)CC[C@@H]1[C@@H]2CC[C@]2(C)[C@@H](OC)CC[C@@H]12 [Promestriene] | -1.13
39 | CC(C)[C@H]1CC[C@H](C(=O)N[C@H](Cc2ccccc2)C(=O)O)CC1 [Nateglinide] | -0.85
40 | Cc1c(S(=O)(=O)O)oc2c1C(=O)C(=O)c1c-2ccc2c1CCCC2(C)C [Tanshinone IIA sulfonate (sodium)] | -0.48
